From PubChem BioAssay AID493168 (National Center for Advancing Translational Sciences (NCATS), 2011)
Results filed as inconclusive are left out. Calls of active or inactive are those of the source. The call rests on the fitted dose curve; in most records, active means well fitted inhibition curve with a large enough effect; inconclusive means small, poorly fitted or top-dose-only effect, or effect the other way; inactive means flat fitted curve, though single readings scatter.

Biological target: Ubiquitin carboxyl-terminal hydrolase 2 (Homo sapiens) (UniProt O75604)
Sequence (O75604 whole entry, looked up): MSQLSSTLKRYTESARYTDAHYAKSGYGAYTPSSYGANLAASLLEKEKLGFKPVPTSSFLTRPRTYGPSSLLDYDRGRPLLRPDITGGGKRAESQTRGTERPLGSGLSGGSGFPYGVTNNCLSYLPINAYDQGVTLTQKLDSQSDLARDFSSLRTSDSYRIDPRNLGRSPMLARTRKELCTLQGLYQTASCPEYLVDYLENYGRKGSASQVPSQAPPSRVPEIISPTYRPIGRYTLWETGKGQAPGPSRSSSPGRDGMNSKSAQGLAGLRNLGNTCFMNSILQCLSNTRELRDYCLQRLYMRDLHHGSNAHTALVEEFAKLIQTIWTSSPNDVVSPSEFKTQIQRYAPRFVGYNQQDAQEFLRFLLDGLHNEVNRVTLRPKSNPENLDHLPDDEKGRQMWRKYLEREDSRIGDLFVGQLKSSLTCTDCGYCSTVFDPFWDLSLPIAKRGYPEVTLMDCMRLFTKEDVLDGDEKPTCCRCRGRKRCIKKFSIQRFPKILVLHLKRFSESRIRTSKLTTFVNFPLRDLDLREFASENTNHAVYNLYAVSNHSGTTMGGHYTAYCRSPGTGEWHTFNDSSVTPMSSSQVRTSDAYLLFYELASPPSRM
Assay: Confirmation Assay for Inhibitors of Ubiquitin-specific Protease USP2a Using CHOP2 as the Reporter; further: nearly all actives have a fitted effect of over 55% in size
Details: USP2 core, Ub-CHOP2 coupled reporter fluorescence; series mostly up to 38.3 µM
Method in brief: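 Ub-CHOP2 cleavage coupled to reporter activation was read by fluorescence after 60 min at RT, with 25 nM final Ub-CHOP2 and substrate. Enzyme (10 nM final USP2 core) first sat 30 min with compound; data were normalized to NEM and fitted to concentration-response curves.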
Potency means the concentration at half of the fitted maximal effect.

Potency, inactive:
Cc1cc(C)c2c(N=CN(C)C)c(C(=O)N3CCN(c4ncccn4)CC3)sc2n1
COc1cccc(N2CCN(C(=O)CN(C)S(=O)(=O)c3ccc4c(c3)CCC(=O)N4)CC2)c1
Cc1nc(N(C)C)c2sc(=S)n(C)c2n1
O=C(COC(=O)c1ccc(F)c(S(=O)(=O)N2CCOCC2)c1)c1ccccc1
COc1ccc(C(=O)COC(=O)c2ccccc2O)c(OC)c1
O=C1NCC(CN(c2ccccc2)c2ccccc2)O1 (stereo not given)
COc1ccc(OCC(=O)NCCNC(=O)c2cccnc2)cc1
O=C(COC(=O)c1cccc(S(=O)(=O)N2CCc3ccccc32)c1)NC1CCS(=O)(=O)C1 (stereo not given)
c1ccc(CN2CCN(CCOCCOc3cccc4ccccc34)CC2)cc1
COc1ccc(S(=O)(=O)N(C)CC(=O)Nc2cccc(C(C)=O)c2)cc1Cl
COc1cccc(NC(=O)CSc2nncn2-c2ccccn2)c1
CC(C)(C)NC(=O)CSc1nc(O)cc(=O)n1-c1ccccc1F
COc1cc2cc(CN(CCN3CCCC3)C(=O)Nc3ccc(F)cc3)c(=O)[nH]c2cc1OC
CC(C)OCCCNC(=O)CN1C(=O)CC(C)(C)S(=O)(=O)c2ccccc21
C=CCOc1cccc(C2C(C(=O)c3ccco3)=C(O)C(=O)N2CCN(CC)CC)c1 (stereo not given)
CC(=O)COc1ccc2c(-c3ccccc3)cc(=O)oc2c1
Cc1ccc(C2=N/C(=C\c3c(C)nn(-c4ccccc4)c3N3CCCC3)C(=O)O2)cc1
CCn1cc(C(=O)N2CCOCC2)c(=O)c2cc(S(=O)(=O)N(C)C)ccc21
CCOc1ccc(NC(=O)N(CCCN2CCOCC2)Cc2cccnc2)cc1
CCOC(=O)C1=CN(Cc2cccc(F)c2)S(=O)(=O)NC1c1ccc(Br)cc1F (stereo not given)
Cc1cc(NC(=O)c2cccc(S(=O)(=O)N(C)C)c2)n(-c2ccccn2)n1
O=C(CCn1c(=O)c2ccccc2n(Cc2ccccc2)c1=O)NCc1ccc2c(c1)OCO2
O=C(c1ccccc1)N1CCN(C2C3CC4CC(C3)CC2C4)CC1 (stereo not given)
O=C(O)/C=C/c1ccc(S(=O)(=O)Nc2ccccc2C(=O)Nc2ccc(F)cc2)cc1
Cc1ccc2[nH]c3c(c2c1)CN(C(=O)CN1CCSCC1)CC3
COc1cc(C(O)P(=O)(OC(C)C)c2ccc(N(C)C)cc2)cc(OC)c1OC (stereo not given)
Cc1nc(NC(C)C)c2cnn(CCc3ccccc3)c2n1
COc1ccc(NC(=O)CSc2nc(O)cc(=O)n2-c2ccc(OC)cc2)cc1
CC1CCCCN1CCNC(=O)CC1Oc2ccccc2NC1=O (stereo not given)
CN(C)C=Nc1ncc2c3ccccc3n(CCN(C)C)c2c1C#N
COc1ccccc1NC(=O)N1CCN(c2ccccn2)CC1
CN(C)S(=O)(=O)c1cccc(NC(=S)NNC(=O)c2cc3ccccc3cc2O)c1
COCCNCC(=O)N1CCCCCC1
C=C(CCC(=O)c1ccccc1)C(=O)c1ccccc1
CC(C)N(C(=O)c1sc2cc([N+](=O)[O-])ccc2c1Cl)C(C)C
O=C(N/C(=C/c1cccnc1)C(=O)N1CCOCC1)c1ccco1
O=C(CSCCO)Nc1cccc2ccccc12
COc1ccc2nc(C)cc(SCC(=O)N/N=C/c3c(OC)ccc4ccccc34)c2c1
C=CC[C@@H](CC(=O)N(CCO)Cc1ccccc1)C(=O)NCCOC(=O)[C@H](CC=C)CC(=O)OC(C)(C)C

Potency, active:
Cc1ccc(S(=O)(=O)N2[C@@H](c3ccc(C(C)(C)C)cc3)C(C(=O)O)=CC[C@H]2c2ccc(Cl)cc2)cc1 14.7 µM
